# Records with an inconclusive call do not appear. Where a call stands in place of a potency, no number is given. Active and inactive are the calls of the source. The call rests on the fitted dose curve.
# Target: Muscarinic acetylcholine receptor M1 (Homo sapiens) (UniProt P11229)
# Assay: Cholinergic receptor muscarinic 1 (CHRM1) small molecule antagonists, cell-based qHTS assay (AID 1963588); further: nearly all actives have a fitted effect of over 40% in size
# Settings: CHRM1-CHO antagonist mode, calcium flux fluorescence; series mostly up to 61.5 µM
# Summary of the method: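 Compounds were tested at 15 concentrations in three independent runs. Dye-loaded CHRM1-CHO cells were exposed 5 min at room temperature before stimulation by acetylcholine added at 50nM. Intracellular calcium was read kinetically on FDSS for 3 min.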
# Sequence of Muscarinic acetylcholine receptor M1 (Homo sapiens) (P11229 whole entry, looked up): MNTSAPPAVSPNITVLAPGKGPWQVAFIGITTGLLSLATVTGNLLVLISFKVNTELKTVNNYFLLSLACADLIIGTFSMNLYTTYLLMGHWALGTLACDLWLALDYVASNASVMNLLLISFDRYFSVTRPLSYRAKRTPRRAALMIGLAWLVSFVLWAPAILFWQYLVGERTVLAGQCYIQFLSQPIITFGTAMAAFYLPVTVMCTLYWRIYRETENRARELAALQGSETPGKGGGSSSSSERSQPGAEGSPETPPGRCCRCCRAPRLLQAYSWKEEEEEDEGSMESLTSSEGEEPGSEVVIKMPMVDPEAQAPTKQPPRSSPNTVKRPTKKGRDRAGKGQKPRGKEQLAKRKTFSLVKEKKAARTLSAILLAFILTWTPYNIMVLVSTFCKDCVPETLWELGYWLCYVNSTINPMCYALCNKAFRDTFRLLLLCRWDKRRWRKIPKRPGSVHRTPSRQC
row,SMILES,Potency
1,Oc1ccccc1-c1ccccc1,inactive
2,ClCc1ccccc1,inactive
3,CCCCC(C#N)(Cn1cncn1)c1ccc(Cl)cc1 (stereo not given),inactive
4,Cc1ccccc1N,inactive
5,Cc1ccc(N)cc1,inactive
6,O=C(CCl)CCl,inactive
7,Nc1ccc(Cl)cc1,inactive
8,O=S(=O)(O)C(F)(F)C(F)(F)C(F)(F)C(F)(F)C(F)(F)C(F)(F)F,inactive
9,C=CC(=O)OCCO,inactive
10,C=C(C)[C@@H]1CC=C(C=O)CC1,inactive
11,COS(=O)(=O)c1ccc(C)cc1,inactive
12,O=C(O)c1ccc(=O)[nH]c1,inactive
13,Nc1ccccc1Cl,inactive
14,O=C1C(Cl)=C(Cl)C(=O)c2ccccc21,inactive
15,CCCCCCOC(=O)c1ccccc1C(=O)OCCCCCC,inactive
16,CCCCOCCOC(C)=O,inactive
17,C1CCC2CCCCC2C1 (stereo not given),inactive
18,Cc1cc(-c2ccc(N)c(C)c2)ccc1N,inactive
19,Cc1ccc(O)c(C)c1,inactive
20,C#CC(C)(C)NC(=O)c1cc(Cl)cc(Cl)c1,inactive

# — PubChem BioAssay (Tox21)
